Screens as filed in PubChem BioAssay.
D2 ag-1 – agonists of human D2 dopamine receptor (beta-arrestin). P14416. DiscoveRx PathHunter D2 beta-arrestin, luminescence, 90 min; 100% = 57 uM dopamine signal. activation, % (concentration not given with the values). 0.084% of 360,000 active. AID 624465; in the data active = activation above about 40%
Target sequence (P14416 whole entry, looked up): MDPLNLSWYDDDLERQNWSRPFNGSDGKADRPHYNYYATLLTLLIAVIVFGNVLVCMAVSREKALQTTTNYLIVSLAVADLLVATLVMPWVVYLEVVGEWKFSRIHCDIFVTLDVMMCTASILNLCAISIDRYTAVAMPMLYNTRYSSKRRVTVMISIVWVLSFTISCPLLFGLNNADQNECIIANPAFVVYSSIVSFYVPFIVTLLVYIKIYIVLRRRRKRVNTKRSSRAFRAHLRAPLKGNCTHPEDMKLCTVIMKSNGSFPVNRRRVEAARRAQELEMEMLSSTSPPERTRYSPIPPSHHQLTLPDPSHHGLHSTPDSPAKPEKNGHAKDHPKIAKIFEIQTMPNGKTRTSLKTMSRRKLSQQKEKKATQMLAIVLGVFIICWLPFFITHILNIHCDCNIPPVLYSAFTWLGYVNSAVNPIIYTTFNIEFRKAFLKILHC
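Agonist mode: compounds alone added to overnight-plated D2 PathHunter cells for 90 min at 37 C, with 57 uM final dopamine (EC100) defining full response. Beta-arrestin recruitment detected by chemiluminescent reagent, read after 1 h at ambient temperature.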
B2AR arrestin – agonists driving beta-arrestin recruitment to human beta2-adrenergic receptor; P07550; beta-arrestin recruitment to beta2AR, cell-based reporter; Potency, µM (titrated, usually from 46.1 µM), without a hit: top-dose activation, usual class: activators; 0.02% of 330,000 active; active = well fitted activation curve with a large enough effect;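 also: potency is read from the fitted curve at half-maximal effect; 0% = DMSO controls and full agonism = EC100 isoproterenol or metaproterenol; nearly all actives have a fitted effect of over 65% in size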
D2 PAM-1 – positive allosteric modulators of human D2 dopamine receptor; P14416; 0.34% of 340,000 active; HEK293 T-REx D2, calcium flux, EC20 dopamine potentiation; potentiation, % at 10 µM; AID 485347;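 active = potentiation over 3 SD above the plate norm, cut at about 30% in these data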; also: 0% is about no effect
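Cells plated with tetracycline inducer and held overnight at 30 C; calcium dye loaded 30–90 min at room temperature; baseline taken, compound added and read 180 s; EC20 dopamine then added and read 180 s.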
D2 ag-2 – D2 dopamine receptor (human) agonism; P14416; HEK293 T-REx D2 cells, calcium flux agonist mode; activation, % at 2 µM; 0.53% of 340,000 active; AID 485358;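 active = activation over 3 SD above normal in the single-dose calcium agonist read, cut at about 30% in these data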; also: 0% is about no effect
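HEK293 Trex D2 cells, tetracycline-induced, o/n 30 C 5% CO2; no-wash Ca dye, RT 30–90 min; 10-cycle baseline, 23 nl cpd added, kinetic Ca read 180 s; agonist hits = positive Ca response.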
D2 antag – D2 dopamine receptor (human) antagonism; 2% of 340,000 active; P14416; HEK293 TREx D2 cells, calcium flux, dopamine EC80; inhibition, % at 10 µM; in the data active = inhibition above about 30%; inactive = below that, where a call was filed; also: 0% is about no effect
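In this primary screen, negative modulation is detected by tracking calcium flux after an EC80 dopamine challenge in inducible HEK293 T-REx D2 cells preexposed to test compound for 180 s.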
D2 PAM-2 – positive allosteric modulators of human D2 dopamine receptor | 0.23% of 360,000 active | P14416 | DiscoveRx D2 beta-arrestin cells, luminescence, 90 min; 100% = 57 uM dopamine signal | potentiation, % (concentration not given with the values) | AID 624464; in the data active = potentiation above about 50%
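PathHunter D2 cells, attached overnight at 37 deg C, received compound in DMSO plus dopamine at EC20 (50 nM final) for 90 min at 37 deg C. Beta-arrestin recruitment was read as luminescence after 1 h with detection reagent at ambient temperature.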
* hit, by the source's call; . = no result given; ! = not active in a repeat. Shown are actives, neighbours in structure and some others; about 2.4% of the full set was active somewhere.

SMILES | D2 ag-1 | B2AR arrestin | D2 PAM-1 | D2 ag-2 | D2 antag | D2 PAM-2
CCCCCCCC/C=C\CCCCCCCC(=O)NCCO | -3 | 0% | 4 | 1 | 12 | -7
CC(c1ccc(F)cc1)n1cc(C(=O)NCCN(C)C)nn1 (centres undefined) | -2 | 0% | 7 | . | 6 | -2
CCn1cc(C(=O)O)c(=O)c2cc(S(=O)(=O)N3CCCCCC3)ccc21 | 8 | -1% | 1 | -1 | -11 | -8
Cc1ccccc1NC(=O)C1CCN(S(=O)(=O)c2cccc3nonc23)CC1 | -4 | -1% | 44*! | -2 | 5 | 0
CCC1CCCCN1CCCCOc1cccc(Cl)c1 (centres undefined) | -1 | 0% | -25 | 0 | 55* | -16
CCCCN(CC)S(=O)(=O)c1ccccc1 | 2 | 0% | 1 | -1 | -9 | -14
CCOc1ccccc1NC(=O)CN(Cc1ccccc1)S(C)(=O)=O | 1 | 0% | -4 | 0 | -8 | 2
CCCN1C(=O)/C(=C/c2ccc(C)s2)NC1=S | -2 | -1% | -10 | 0 | 31* | -2
Cc1cc(C(=O)N2CCC(C)CC2)on1 | 1 | 0% | 10 | 1 | 0 | -4
Cc1ccc2oc(=O)cc(CN3CCN(Cc4ccccc4)CC3)c2c1 | 0 | 0% | -21 | -1 | 52* | -13
c1cnc2ccc(C(c3nnnn3C3CCCCC3)N3CCCCC3)cc2c1 (centres undefined) | -3 | 1% | 42* | 1 | 5 | -18
COc1ccccc1-c1ccc(/C=C2/C=C(CC(C)C)OC2=O)o1 | -4 | 0% | 8 | 3 | 33* | -9
Cc1ccccc1-c1nc2c3ccccc3nc(=S)n2[nH]1 | -21 | 10µM* | 6 | 0 | -9 | -6
CNC(=O)N(O)C1N(/N=C/c2ccc(C)cc2)C(=S)SC1(C)C (centres undefined) | -4 | 0% | -4 | 0 | -4 | -10
CCc1ccc(OC(=O)c2cccnc2)cc1 | -6 | 0% | 2 | -2 | 32* | -6
CCc1ccc(CN(C)CC(=O)Nc2sccc2C#N)cc1 | -3 | 8% | 9 | 0 | 64* | -13
CCC(=O)NC1=C(Cl)C(=O)C(NC(=O)CC)=C(Cl)C1=O | 42* | 0% | 1 | 2 | -8 | -60
CC(C)(C)OC(=O)N1CCC[C@H]1C(=O)Nc1ccc(C#N)cc1 | -5 | -1% | -7 | 0 | 63* | -6
CN(C)CCCN1c2ccccc2CCc2ccccc21 | -7 | -1% | -29 | -2 | 60* | -38
CN(c1ccc(OCC(=O)N2CCOCC2)cc1)S(=O)(=O)c1ccc(Cl)cc1 | -1 | 0% | -10 | 0 | 35* | -2
C/C(=N\Nc1ccc(Cl)c(C(=O)O)c1)c1ccc(Br)s1 | 2 | 0% | 1 | -2 | 47* | -4
CCCC(=O)C1=C(O)C(C(=O)OC)C(C)(C)CC1=NC(C)C (centres undefined) | 0 | -1% | 5 | 0 | 33* | 0
Cc1ccc(/C=C/c2onc(C)c2S(=O)(=O)N2CCC(C(=O)N3CCCCC3)CC2)cc1 | -4 | 0% | -14 | -1 | 34* | 0
O=C(NCC1COc2ccccc2O1)c1ccc(Cl)c(S(=O)(=O)N2CCOCC2)c1 (centres undefined) | -2 | 0% | -1 | 1 | 31* | -1
CCC(=O)Nc1ccc(-c2ccc(NC(=O)CC)c(OC)c2)cc1OC | -5 | 0% | 9 | 0 | 7 | -76
SMILES | D2 ag-1 | B2AR arrestin | D2 PAM-1 | D2 ag-2 | D2 antag | D2 PAM-2
Nc1nc(CSc2nnnn2-c2ccccc2)nc(N2CCCc3ccccc32)n1 | -3 | 0% | -6 | 8 | 0 | -11
CCOC(=O)CCCCCN1C(=O)c2cccc3cccc(c23)C1=O | 2 | 0% | 30* | -1 | 3 | 1
O=C(COC(=O)c1cccc(OC(F)F)c1)NC(=O)NC1CCCCC1 | -1 | 0% | . | . | . | -22
Brc1ccc(-c2cn3c(n2)CCc2ccc4cccnc4c2-3)cc1 | 3 | 0% | 32* | -1 | -6 | -12
c1ccc2oc(-c3csc(N4CCOCC4)n3)cc2c1 | -1 | 0% | 31* | 0 | -7 | -1
CCN(CC)CCN1C(=O)C(=O)/C(=C(/O)c2ccc(C)cc2)C1c1ccncc1 (centres undefined) | . | 0% | -4 | -2 | 9 | .
Cc1cc(C)c(S(=O)(=O)N2CCCC2=O)c(C)c1N(C)S(C)(=O)=O | -3 | 0% | -7 | 1 | 38* | -2
Cc1ccccc1N1C(=O)CC(Nc2ccc3c(c2)OCO3)C1=O (centres undefined) | -6 | 0% | -2 | -1 | 31* | -4
Cn1c2ccccc2c2c(C(=O)NCCCN3CCCC3=O)cn(C3CCCCC3)c(=O)c21 | -4 | -1% | 32* | 1 | 10 | -38
Cc1ccc(CN(C(=O)c2cccs2)C2CCS(=O)(=O)C2)cc1 (centres undefined) | -1 | 0% | 4 | 0 | 1 | -2
N#Cc1ccccc1S(=O)(=O)N1CCN(C(=O)CCC2CCCC2)CC1 | -2 | 0% | 18 | 1 | 5 | -2
Cc1ccc(S(=O)(=O)N2CCN=C2SCc2ccc(Cl)c(Cl)c2)cc1 | -2 | 0% | -4 | 1 | 30* | 4
O=C(CNC(=O)C1CCCC1)Nc1ccccc1Br | -3 | 0% | 1 | 0 | 21 | -19
COc1ccccc1CN1C(=O)[C@@H]2C(CCC(N)=O)NC3(C(=O)Nc4c3ccc(Cl)c4C)[C@@H]2C1=O (some centres undefined) | -1 | 0% | 32* | 0 | -3 | 0
CCN(CC)CCNC(=O)c1ccc(Sc2ccc(Cl)cc2)c(NC(C)=O)c1 | -6 | 0% | -31 | 0 | 36* | -18
COc1cccc(-c2csc3nnc(SCC(=O)NCc4cccs4)n23)c1 | 1 | 0% | 9 | 0 | 8 | -10
CCC(C)NC(=O)c1cnn2c(C)c3c(nc12)CCCC3 (centres undefined) | -3 | 0% | 33* | -2 | 14 | 4
COc1ccc(C(c2nnnn2C2CCCC2)N2CCC(C)CC2)cc1 (centres undefined) | -6 | 0% | 30* | -1 | -4 | -19
COc1ccc(CNC(=O)CCC(=O)N2CCN(C(C)=O)CC2)cc1 | 6 | 0% | -2 | 1 | 8 | -4
O=C(Nc1ccccc1Cl)c1cc[n+](Cc2ccc([N+](=O)[O-])cc2)cc1 | -2 | -1% | 5 | 0 | -9 | -12
Cc1cc(NC(=O)CCC(=O)N(C2CC2)C2(C(=O)NC3CCCC3)CCC(C)CC2)no1 (centres undefined) | -3 | 0% | -2 | 0 | 37* | -6
